Reference: PubChem BioAssay (NCATS)
Records with an inconclusive call do not appear. Calls of active or inactive are those of the source. Unless noted, calls come from the whole dose curve; as a rule, active = well fitted curve in the direction sought with a large enough effect; inconclusive = small, poorly fitted or top-dose-only effect, or another doubt; inactive = no such curve, though single readings can be large; an effect the other way counts as inactive or inconclusive.

Tests used:
[1] = AP1 Signaling Pathway (AID 357; active = well fitted curve in either direction with a large enough effect, not every such curve was filed as active; note: % is set by controls: 0 for no effect and ±100 for the full control effect)
Summary of the method: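 AP-1-bla ME-180 cells with beta-lactamase reporter under AP-1 response element, stimulated with EC50 EGF; compounds titrated, 5 hours at 37 degrees Celsius. CCF4 read at 460/530 nm ratio; positive and negative modulators judged by AC50.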

[2] = molecular target: Cytochrome P450 1A2 (Homo sapiens) (UniProt P05177); assay: p450-cyp1a2 (AID 410; calls by dose curve; note: potency is the fitted concentration of half-maximal effect)
Summary of the method: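 20nM CYP1A2 with 100uM Luciferin-ME (at Km) in 100mM KPO4; compound preincubated 10 min, NADPH regeneration added, 60 min at room temperature. Luciferin quantified by luminescence after detection reagent; normalized to 57 uM furafylline.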

[3] = Stat Signaling Pathway (AID 446; active = well fitted curve in either direction with a large enough effect, not every such curve was filed as active;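 note: ME-180 cervical cancer cells given 40 pM IL-6 alongside compound; SIE-controlled beta-lactamase reporter measured as 460/530 nm FRET emission ratio; % is set by controls: 0 for no effect and ±100 for the full control effect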)
Summary of the method: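 Screening format detects activators and inhibitors alike: ME-180 SIE-bla cells stimulated at 40 pM IL-6 for 5 hrs with compound, then dual-emission beta-lactamase read at 405 nm excitation.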

[4] = molecular target: Glucocorticoid receptor (Homo sapiens) (UniProt P04150); assay: GR-GFP Redistribution (AID 450;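 active = compounds whose dose series gives a full or clear partial fitted curve of increased nuclear translocation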; note: potency is the fitted concentration of half-maximal effect); details: U2OS GR-GFP nuclear translocation, laser cytometry, 2 h
[5] = molecular target: Glucocorticoid receptor (Homo sapiens) (UniProt P04150); assay: GR-EFC Redistribution (AID 451; calls by dose curve; note: potency is the fitted concentration of half-maximal effect); details: CHO-K1 GR-EFC translocation, beta-gal luminescence, 2 h
Summary of the method: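 CHO-K1 cells stably expressing nuclear-localized β-gal enzyme acceptor and GR fused C-terminally to the enzyme donor fragment; ligand-driven nuclear translocation restores β-gal by complementation. Compounds titrated up to 46 uM final, 2 h at 37 °C; luminescence read.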

[6] = molecular target: Mitogen-activated protein kinase 10 (Mus musculus) (UniProt Q61831); assay: JNK3 AlphaScreen Assay (AID 530; active = well fitted curve in either direction with a large enough effect, not every such curve was filed as active;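 note: kinase came from lysate of stimulated human HepG2 cells; signal reports phosphorylation of biotinylated GST-cJun 1-79 at Ser73 with 10 µM ATP; % is set by controls: 0 for no effect and ±100 for the full control effect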)
Summary of the method: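 Inhibitors reduce antibody binding to phosphorylated biotin-cJun, lowering AlphaScreen luminescence. Lysates from HepG2 cells pre-activated by IL-1beta plus TNF-alpha supplied JNK3; compounds were titrated.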

[7] = molecular target: 3',5'-cyclic-AMP phosphodiesterase 4B (Homo sapiens) (UniProt Q07343); assay: qHTS Assay for Inhibitors of PDE-IV (AID 607; active = well fitted activation curve with a large enough effect in the main read-out, with a control signal flat, not every such curve was filed as active; note: % of control where 0% means no effect)
Summary of the method: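 The readout is membrane depolarisation from a cAMP-sensing CNG channel, detected with a potential dye at ex 535/em 590. Cells were HEK293-derived (endogenous PDE-IV) at 1000 cells/well, titrated up to 22.9 uM final.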

[8] = molecular target: Guanine nucleotide-binding protein G(i) subunit alpha-1 (Homo sapiens) (UniProt P63096); assay: qHTS Assay for Inhibitors of RGS12 GoLoco Motif Activity (Green Fluorophore) (AID 879);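 note: 0% = labeled peptide with Gαi1 and full inhibition = labeled peptide alone without protein; negative values mean loss of peptide binding seen as reduced polarization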
Summary of the method: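 Fluorescence polarization assay: 50 nM Gαi1 with 10 nM FITC-labeled RGS12 GoLoco peptide in 10 mM Tris pH 7.5, 150 mM NaCl, 0.1 mM GDP, 0.05% NP40, 10 min at room temperature with compound.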

[9] = qHTS Assay for Identification of Small Molecule Antagonists for NFkB Signaling Pathway (AID 895; active = well fitted inhibition curve with a large enough effect in the signal ratio, with a control signal flat, not every such curve was filed as active; the % refers to the signal ratio; note: potency is the fitted concentration of half-maximal effect)
Summary of the method: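 NFkB-bla ME-180 cervical carcinoma cells with beta-lactamase reporter under NFkB response element; compounds added, then TNF alpha at 10 pM final (EC50), 5 h at 37 C. LiveBLAzer substrate 2 h, room temperature; emission 460/530 nm at 405 nm excitation.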

[10] = molecular target: Muscarinic acetylcholine receptor M1 (Rattus norvegicus) (UniProt P08482); assay: qHTS Assay for Antagonists of Acetylcholine Muscarinic M1 Receptor: Kinetic Measurement of Intracellular Calcium Response (AID 943); note: potency is the fitted concentration of half-maximal effect; nearly all actives have a fitted effect of over 75% in size
Summary of the method: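 CHO cells expressing rat M1 receptor, Fluo-4 loaded, preincubated 10 min with compound, then stimulated with EC80 carbachol (100 nM final). Kinetic calcium fluorescence over 4 min; response taken as peak over basal signal.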

[11] = molecular target: Muscarinic acetylcholine receptor M1 (Rattus norvegicus) (UniProt P08482); assay: qHTS Assay for Antagonists of Acetylcholine Muscarinic M1 Receptor: Measurement of IP-One Response (AID 944); note: potency is the fitted concentration of half-maximal effect; nearly all actives have a fitted effect of over 75% in size
Summary of the method: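 CHO cells stably expressing rat M1, pretreated 10 min with compound, then stimulated 30 min with carbachol at EC80 (200 nM) in LiCl-containing buffer pH 7.4; IP1 accumulation read by HTRF competition (665/620 nm).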

[12] = molecular target: Pyruvate kinase (Leishmania mexicana) (UniProt Q27686); assay: qHTS Validation Assay for Inhibitors of Leishmania Mexicana Pyruvate Kinase (AID 945);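 note: 0% = DMSO only neutral control wells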
Summary of the method: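 LmPYK E451W 0.2 nM; 0.5 mM PEP, 0.1 mM ADP, 7 mM MgCl2, 50 mM KCl, imidazole pH 7.2, 0.01% Tween 20, 0.05% BSA; 1 h RT; PKLight luminescence; DMSO-normalized.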

[13] = molecular target: Pyruvate kinase PKM (Homo sapiens) (UniProt P14618); assay: qHTS Assay for Activators of Human Muscle Pyruvate Kinase (AID 954; active = well fitted curve in the direction sought with a large enough effect, not every such curve was filed as active;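 note: 0% = uninhibited enzyme and -100% = no enzyme or full thiadiazolimine inhibition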)
Summary of the method: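 Reaction: 0.1 nM purified PKM2 with 0.5 mM phosphoenolpyruvate and 0.1 mM ADP, room temperature, 1 h. Readout: luciferase-based ATP luminescence after stop reagent. Activators judged against a 0.3 nM enzyme column.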

[14] = molecular target: Alpha-galactosidase (Coffea arabica) (UniProt Q42656); assay: Counterscreen for Glucocerebrosidase Inhibitors: qHTS Assay for Coffee Bean alpha-Galactosidase at pH 4.5 (AID 957);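 note: plate controls were enzyme alone for no effect and no enzyme for full effect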
Summary of the method: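 Coffee bean enzyme (2 nM) with 80 uM 4-methylumbelliferyl alpha-D-galactopyranoside in 50 mM citric acid, 0.005% Tween-20, pH 4.5, 20 min at room temperature; compounds 0.7 nM–77 uM. Stopped at pH 10, fluorescence 365/440 nm; AC50 from Hill fits.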

[15] = molecular target: Alpha-galactosidase A (Homo sapiens) (UniProt P06280); assay: Counterscreen for Glucocerebrosidase Inhibitors: qHTS Assay for Human alpha-Galactosidase at pH 4.5 (AID 992); note: 0% is about no effect
Summary of the method: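 Concentration-response curves (0.7 nM to 77 uM final) were modeled with the Hill equation to give AC50. Reactions: 2 nM enzyme, 80 uM fluorogenic alpha-galactoside, pH 4.5 citric acid buffer, 20 min, room temperature.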

[16] = molecular target: alpha-glucosidase (Oryza sativa, rice) (UniProt Q653V4); assay: Counterscreen for Glucocerebrosidase Inhibitors: qHTS Assay for Rice alpha-Glucosidase at pH 5.0 (AID 997);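 note: 0% = full activity with enzyme and -100% = basal without enzyme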
Summary of the method: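 Rice alpha-glucosidase (4 nM final) with 400 uM 4-methylumbelliferyl-alpha-D-glucopyranoside in citrate buffer pH 5.0, 20 min at room temperature, stopped at pH 10; fluorescence 365/440 nm, compounds 0.7 nM–77 uM, AC50 from Hill fits.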

[17] = qHTS Assay for Lipid Storage Modulators (AID 1519; calls by dose curve); details: Drosophila S3 cells, BODIPY lipid droplet/cell ratio, laser cytometry, cells loaded with oleic acid
Summary of the method: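 Cells seeded at 5,000 per well were treated with compounds over a concentration series and loaded with oleic acid (400 uM, as added). Lipid droplet fluorescence (488 nm excitation, 500-530 nm channel) was read by laser-scanning cytometry and normalized to 20 uM Triacsin C.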

[18] = molecular target: DNA repair nuclease/redox regulator APEX1 (Homo sapiens) (UniProt P27695); assay: qHTS Validation Assay for Inhibitors of the Human Apurinic/apyrimidinic Endonuclease 1 (APE1) (AID 1705;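 note: TAMRA fluorescence gain over two minutes as APE1 cuts a quenched THF abasic duplex; % is set by controls: 0 for no effect and ±100 for the full control effect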)
Summary of the method: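 Substrate: 50 nM final fluorophore/quencher THF-abasic duplex. Enzyme preincubated with compounds 15 min, RT. Progress derived from fluorescence difference, third minus first kinetic read.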

Sequence of Muscarinic acetylcholine receptor M1 (Rattus norvegicus) (P08482 whole entry, looked up): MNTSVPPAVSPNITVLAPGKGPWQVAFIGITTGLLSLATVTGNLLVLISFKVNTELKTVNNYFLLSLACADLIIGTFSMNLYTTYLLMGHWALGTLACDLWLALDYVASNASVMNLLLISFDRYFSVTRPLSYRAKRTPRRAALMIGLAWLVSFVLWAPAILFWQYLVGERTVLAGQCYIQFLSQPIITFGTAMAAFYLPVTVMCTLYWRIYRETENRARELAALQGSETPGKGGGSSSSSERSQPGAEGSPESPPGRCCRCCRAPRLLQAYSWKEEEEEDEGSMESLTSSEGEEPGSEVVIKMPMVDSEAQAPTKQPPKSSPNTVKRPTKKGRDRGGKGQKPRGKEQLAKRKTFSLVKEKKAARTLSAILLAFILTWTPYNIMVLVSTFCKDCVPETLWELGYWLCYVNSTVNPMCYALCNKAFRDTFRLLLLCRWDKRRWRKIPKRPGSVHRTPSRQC
Sequence of Glucocorticoid receptor (Homo sapiens) (P04150 whole entry, looked up, the tested form may be a part): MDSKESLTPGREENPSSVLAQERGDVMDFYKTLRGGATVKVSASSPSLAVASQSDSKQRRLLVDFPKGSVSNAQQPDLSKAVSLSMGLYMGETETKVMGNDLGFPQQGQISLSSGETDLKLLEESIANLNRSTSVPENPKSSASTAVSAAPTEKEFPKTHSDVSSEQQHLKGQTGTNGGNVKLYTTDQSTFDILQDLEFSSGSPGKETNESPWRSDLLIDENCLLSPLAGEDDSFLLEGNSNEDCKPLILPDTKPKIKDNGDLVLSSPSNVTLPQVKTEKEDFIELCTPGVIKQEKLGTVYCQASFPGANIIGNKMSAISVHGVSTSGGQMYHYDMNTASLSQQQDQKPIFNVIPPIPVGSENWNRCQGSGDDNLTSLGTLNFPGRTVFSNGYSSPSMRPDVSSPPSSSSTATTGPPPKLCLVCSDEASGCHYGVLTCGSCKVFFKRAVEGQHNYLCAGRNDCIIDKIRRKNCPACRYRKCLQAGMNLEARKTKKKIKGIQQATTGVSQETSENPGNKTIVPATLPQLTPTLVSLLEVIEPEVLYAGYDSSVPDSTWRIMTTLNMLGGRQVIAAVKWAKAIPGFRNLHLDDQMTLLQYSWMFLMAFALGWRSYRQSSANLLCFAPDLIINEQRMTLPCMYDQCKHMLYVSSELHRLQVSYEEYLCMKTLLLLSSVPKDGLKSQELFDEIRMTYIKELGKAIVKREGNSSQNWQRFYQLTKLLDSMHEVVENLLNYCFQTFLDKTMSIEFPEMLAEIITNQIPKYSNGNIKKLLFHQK
Sequence of Alpha-galactosidase A (Homo sapiens) (P06280 whole entry, looked up): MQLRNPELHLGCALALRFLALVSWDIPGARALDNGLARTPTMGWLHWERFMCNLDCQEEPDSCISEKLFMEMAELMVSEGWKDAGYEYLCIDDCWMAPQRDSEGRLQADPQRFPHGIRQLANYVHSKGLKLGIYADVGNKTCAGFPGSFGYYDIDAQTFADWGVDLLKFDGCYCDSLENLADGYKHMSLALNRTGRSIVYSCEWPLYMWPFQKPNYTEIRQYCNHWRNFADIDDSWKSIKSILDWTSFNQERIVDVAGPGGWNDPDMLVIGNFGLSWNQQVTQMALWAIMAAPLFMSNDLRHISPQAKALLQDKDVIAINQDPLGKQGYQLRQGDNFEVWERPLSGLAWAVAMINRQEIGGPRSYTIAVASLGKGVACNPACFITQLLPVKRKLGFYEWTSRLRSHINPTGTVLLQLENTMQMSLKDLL
Sequence of Cytochrome P450 1A2 (Homo sapiens) (P05177 whole entry, looked up): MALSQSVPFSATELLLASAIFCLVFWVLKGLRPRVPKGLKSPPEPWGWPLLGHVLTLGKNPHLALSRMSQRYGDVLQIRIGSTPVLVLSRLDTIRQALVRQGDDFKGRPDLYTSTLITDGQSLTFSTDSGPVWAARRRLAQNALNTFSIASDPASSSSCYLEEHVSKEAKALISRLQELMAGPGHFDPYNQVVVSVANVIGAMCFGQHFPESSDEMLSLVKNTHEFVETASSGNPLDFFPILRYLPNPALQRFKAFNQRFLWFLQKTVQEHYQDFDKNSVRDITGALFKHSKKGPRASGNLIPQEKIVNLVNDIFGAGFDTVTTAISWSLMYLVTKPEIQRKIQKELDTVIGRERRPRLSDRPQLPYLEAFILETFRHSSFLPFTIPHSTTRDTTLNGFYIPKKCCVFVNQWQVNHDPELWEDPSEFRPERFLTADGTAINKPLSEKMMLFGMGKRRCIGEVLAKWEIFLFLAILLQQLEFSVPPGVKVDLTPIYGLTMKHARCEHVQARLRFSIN
Sequence of 3',5'-cyclic-AMP phosphodiesterase 4B (Homo sapiens) (Q07343 whole entry, looked up): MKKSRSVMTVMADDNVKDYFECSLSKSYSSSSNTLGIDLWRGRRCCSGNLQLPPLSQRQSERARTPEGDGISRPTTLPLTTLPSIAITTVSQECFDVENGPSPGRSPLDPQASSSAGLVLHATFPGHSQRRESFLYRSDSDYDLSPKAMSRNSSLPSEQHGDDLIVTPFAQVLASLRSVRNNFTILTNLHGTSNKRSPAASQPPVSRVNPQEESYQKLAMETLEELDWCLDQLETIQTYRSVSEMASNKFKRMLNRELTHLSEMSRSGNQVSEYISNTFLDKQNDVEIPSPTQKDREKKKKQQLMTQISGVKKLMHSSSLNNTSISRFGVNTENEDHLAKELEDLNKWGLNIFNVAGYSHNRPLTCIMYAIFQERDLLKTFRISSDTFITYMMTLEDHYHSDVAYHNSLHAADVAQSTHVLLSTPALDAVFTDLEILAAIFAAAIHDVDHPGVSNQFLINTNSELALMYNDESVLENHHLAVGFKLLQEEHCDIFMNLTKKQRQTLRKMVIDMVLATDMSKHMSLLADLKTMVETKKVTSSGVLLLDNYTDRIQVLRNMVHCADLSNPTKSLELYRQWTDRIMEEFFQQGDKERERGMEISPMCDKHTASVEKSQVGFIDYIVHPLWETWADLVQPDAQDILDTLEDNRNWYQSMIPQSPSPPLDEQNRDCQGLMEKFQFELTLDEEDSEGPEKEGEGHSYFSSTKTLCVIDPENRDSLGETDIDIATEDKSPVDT
Sequence of Alpha-galactosidase (Coffea arabica) (Q42656 whole entry, looked up): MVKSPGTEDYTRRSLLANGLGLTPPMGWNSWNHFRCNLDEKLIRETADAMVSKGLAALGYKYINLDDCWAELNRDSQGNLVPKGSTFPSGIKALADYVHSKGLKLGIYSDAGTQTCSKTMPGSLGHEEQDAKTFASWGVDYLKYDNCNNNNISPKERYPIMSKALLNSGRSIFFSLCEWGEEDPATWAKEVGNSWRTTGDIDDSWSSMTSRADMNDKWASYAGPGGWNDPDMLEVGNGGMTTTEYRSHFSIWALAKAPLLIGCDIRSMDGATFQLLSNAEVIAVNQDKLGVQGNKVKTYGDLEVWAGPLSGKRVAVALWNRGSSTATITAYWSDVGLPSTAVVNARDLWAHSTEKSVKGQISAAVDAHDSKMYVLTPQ
Sequence of Pyruvate kinase (Leishmania mexicana) (Q27686 2-499 E452W): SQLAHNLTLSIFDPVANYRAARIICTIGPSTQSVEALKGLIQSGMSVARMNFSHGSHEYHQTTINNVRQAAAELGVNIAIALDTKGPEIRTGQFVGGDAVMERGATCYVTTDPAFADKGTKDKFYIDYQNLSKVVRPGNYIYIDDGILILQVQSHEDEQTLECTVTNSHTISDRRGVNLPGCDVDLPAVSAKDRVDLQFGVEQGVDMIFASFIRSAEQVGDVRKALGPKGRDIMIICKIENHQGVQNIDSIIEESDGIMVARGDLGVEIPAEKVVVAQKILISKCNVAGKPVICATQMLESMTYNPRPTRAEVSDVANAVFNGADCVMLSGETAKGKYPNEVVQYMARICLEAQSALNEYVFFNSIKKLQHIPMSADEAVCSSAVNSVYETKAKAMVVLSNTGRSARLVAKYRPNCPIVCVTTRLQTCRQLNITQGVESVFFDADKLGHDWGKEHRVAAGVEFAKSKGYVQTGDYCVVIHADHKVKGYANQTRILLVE
Sequence of Guanine nucleotide-binding protein G(i) subunit alpha-1 (Homo sapiens) (P63096 whole entry, looked up): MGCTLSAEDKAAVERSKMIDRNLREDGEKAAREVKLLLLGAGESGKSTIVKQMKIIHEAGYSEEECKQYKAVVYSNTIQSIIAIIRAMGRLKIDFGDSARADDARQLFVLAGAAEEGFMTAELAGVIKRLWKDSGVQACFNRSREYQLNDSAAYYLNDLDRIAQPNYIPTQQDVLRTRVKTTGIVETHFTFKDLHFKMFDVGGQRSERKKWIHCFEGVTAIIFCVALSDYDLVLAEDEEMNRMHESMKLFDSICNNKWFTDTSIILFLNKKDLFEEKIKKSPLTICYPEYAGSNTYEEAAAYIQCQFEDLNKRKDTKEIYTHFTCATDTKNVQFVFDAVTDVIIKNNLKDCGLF
Sequence of Pyruvate kinase PKM (Homo sapiens) (P14618 whole entry, looked up): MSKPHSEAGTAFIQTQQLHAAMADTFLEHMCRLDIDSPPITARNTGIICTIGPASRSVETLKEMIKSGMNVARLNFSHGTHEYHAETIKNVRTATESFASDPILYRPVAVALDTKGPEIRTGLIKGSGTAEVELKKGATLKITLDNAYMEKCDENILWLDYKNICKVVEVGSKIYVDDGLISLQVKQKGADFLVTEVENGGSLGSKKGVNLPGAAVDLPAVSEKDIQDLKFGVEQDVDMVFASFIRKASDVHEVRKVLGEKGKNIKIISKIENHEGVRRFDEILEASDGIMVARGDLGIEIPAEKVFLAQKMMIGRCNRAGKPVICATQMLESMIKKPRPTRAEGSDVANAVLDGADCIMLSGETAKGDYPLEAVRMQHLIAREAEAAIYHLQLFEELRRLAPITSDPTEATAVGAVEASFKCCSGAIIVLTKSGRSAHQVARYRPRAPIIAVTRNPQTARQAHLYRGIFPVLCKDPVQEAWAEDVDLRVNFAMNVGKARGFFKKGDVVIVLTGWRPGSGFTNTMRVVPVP
Sequence of DNA repair nuclease/redox regulator APEX1 (Homo sapiens) (P27695 whole entry, looked up): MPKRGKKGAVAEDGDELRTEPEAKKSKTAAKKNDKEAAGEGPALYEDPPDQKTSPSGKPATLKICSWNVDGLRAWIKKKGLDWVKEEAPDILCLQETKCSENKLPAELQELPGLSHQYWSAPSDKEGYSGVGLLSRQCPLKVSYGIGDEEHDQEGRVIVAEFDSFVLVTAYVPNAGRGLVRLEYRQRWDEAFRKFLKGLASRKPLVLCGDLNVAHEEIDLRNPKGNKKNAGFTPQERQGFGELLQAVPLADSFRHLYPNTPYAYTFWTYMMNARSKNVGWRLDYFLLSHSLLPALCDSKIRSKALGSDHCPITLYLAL

O=C(OC1CCN(CCCl)CC1)C(c1ccccc1)c1ccccc1
-14.8%: max response ([17]; measured here: lipid channel max response)
active: Potency [2] 12.6 µM | Potency [9] 2.51 µM | Potency [10] 0.112 µM | Potency [11] 0.562 µM
-17.2%: max response ([17]; measured here: cell count channel max response)
inactive: outcome [1] | outcome [3] | Potency [4] > 46 µM | Potency [5] > 46 µM | outcome [6] | Potency [7] | outcome [8] | Potency [12] | outcome [13] | outcome [14] | outcome [15] | outcome [16] | activity change, negative = inhibition ([17]; at 57.5 µM (top of the series)) 0.755% | Potency [18]
